Compound activity: PubChem, National Center for Advancing Translational Sciences (NCATS)
Rows were chosen to be rich in hits. Some 4.1% of all compounds tested hit in one or more screens of this group.
Sm TGR block: inhibitors of Schistosoma mansoni thioredoxin glutathione reductase; 360,000 compounds, 3% hits; AID 485364; Potency, µM (top dose mostly 114 µM), actives largely listed as inhibitors; purified TGR, DTNB reduction, TNB absorbance 405 nm; Q962Y6; also: nearly all actives have a fitted effect of over 60% in size
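First, TGR (20 nM dispensed) and NADPH were mixed with compound. Second, a 15 min room-temperature incubation followed. Third, further NADPH and then DTNB were added to start the reaction. Finally, TNB absorbance was monitored kinetically.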
AmpC detergent: blocks E. coli AmpC beta-lactamase in detergent assay; 370,000 compounds, 0.041% hits; Potency, µM (doses to about 114 µM), actives largely listed as inhibitors; AmpC hydrolysis of nitrocefin, absorbance 480 nm, 0.01% Triton; also: nearly all actives have a fitted effect of over 25% in size
Target sequence (P00811 whole entry, looked up): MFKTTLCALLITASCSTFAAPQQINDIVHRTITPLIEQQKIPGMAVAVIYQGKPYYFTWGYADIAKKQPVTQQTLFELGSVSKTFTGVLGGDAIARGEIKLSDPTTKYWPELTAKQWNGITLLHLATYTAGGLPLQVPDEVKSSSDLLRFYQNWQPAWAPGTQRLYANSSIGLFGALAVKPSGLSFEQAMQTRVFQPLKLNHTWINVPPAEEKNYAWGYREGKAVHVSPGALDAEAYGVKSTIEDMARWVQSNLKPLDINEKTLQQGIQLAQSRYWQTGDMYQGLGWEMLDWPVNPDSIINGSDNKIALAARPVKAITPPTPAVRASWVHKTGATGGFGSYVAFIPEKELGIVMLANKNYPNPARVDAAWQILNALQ
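20 mM phosphate pH 7.0 + 0.01% (detergent screen) or 0.0001% Triton X-100; 5.3 nM AmpC reagent; cpd preinc 15 min RT; nitrocefin (800 uM stock) to start; A480 q20 s × 4 min; Activity was normalised to no-enzyme and no-compound control wells.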
AmpC inh no detg: AmpC beta-lactamase inhibition without detergent | P00811 | AmpC nitrocefin hydrolysis, absorbance 480 nm, 0.0001% Triton | Potency, µM (top dose mostly 57.1 µM), actives largely listed as inhibitors | 330,000 compounds, 0.52% hits; also: nearly all actives have a fitted effect of over 20% in size
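20 mM phosphate pH 7.0 + 0.01% (detergent screen) or 0.0001% Triton X-100; 5.3 nM AmpC reagent; cpd preinc 15 min RT; nitrocefin (800 uM stock) to start; A480 q20 s × 4 min; Activity was normalised to no-enzyme and no-compound control wells.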
FMDV antiviral: foot and mouth disease virus antiviral activity; AID 1159524; Potency, µM (top dose mostly 57.9 µM), hits mostly inhibitors; 410,000 compounds, 1.2% hits; FMDV antiviral cell-based qHTS; calls by dose curve; tested in HEK293T cells; also: read-out not given here; nearly all actives have a fitted effect of over 45% in size
AMA1-RON2 inh: disrupts binding of P. falciparum AMA1 to RON2; 360,000 compounds, 0.2% hits; AlphaScreen AMA1-biotinylated RON2 peptide binding; Potency, µM (series often up to 58.2 µM), hits mostly inhibitors; also: nearly all actives have a fitted effect of over 45% in size
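AMA1 (3D7) with his tag at 25 nM final met compounds first, then biotinylated RON2 peptide at 25 nM; detection used donor plus acceptor beads, 10 µg/mL apiece, read by AlphaScreen after 30 min at room temperature.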
Numbers stand for hits; – = inactive; ? = inconclusive; · = not tested or not shown; [ ] = dose if it differs, or a comment. Unless noted, calls follow the shape of the dose curve; as a rule, active = well fitted curve in the direction sought with a large enough effect; inconclusive = small, poorly fitted or top-dose-only effect, or another doubt; inactive = no such curve, though single readings can be large; an effect the other way counts as inactive or inconclusive.

SMILES	Sm TGR block	AmpC detergent	AmpC inh no detg	FMDV antiviral	AMA1-RON2 inh
Cc1ccc(-n2c(=O)c3c(cnn3C)n(CC(=O)Nc3ccc(C)cc3C)c2=O)cc1	–	–	·	–	·
Cc1cc(C)nc(/N=C(\N)Nc2cccc(OCc3ccccc3)c2)n1	–	–	–	32µM	–
Cc1cc(=O)oc(C)c1C(=O)Nc1ccc2nsnc2c1	–	?	–	25µM	–
COc1cc(OC)cc(-c2cc3nc(C)c(CCC(=O)O)c(C)n3n2)c1	–	–	–	1.4µM	–
CN(c1ccccc1)S(=O)(=O)c1ccc(NC(=O)CC(=O)c2ccccc2)cc1	·	·	·	40µM	–
Cc1cc(C)c2nc(N3CCCC(C(=O)NCc4ccccc4F)C3)sc2c1 (centres undefined)	–	–	·	–	·
O=C(O)C1(S(=O)(=O)CCC(F)=C(F)F)CC1	32µM	–	–	–	–
Cc1ccc(CNc2ncnc3sc(C(=O)N4CCCC(C(N)=O)C4)c(C)c23)o1 (centres undefined)	·	·	·	–	·
CCCCn1c(O)c(/C=C/C=C/C=Nc2ccccc2)sc1=S	20µM	?	?	?	–
CCOC(=O)c1ccc2c(c1)C1C=CCC1C(C(=O)O)N2 (centres undefined)	7.9µM	?	–	·	·
Cc1cc(C(=O)COC(=O)c2cccnc2Cl)c(C)n1CC1CCCO1 (centres undefined)	–	–	–	?	–
NC(=O)C1CCN(Cc2nc3ccccc3c(=O)[nH]2)CC1	–	–	–	–	–
C[N+](C)(C)CC#CCN1CCCC1=O	·	·	·	–	–
Cc1ccc(NC(=O)CCCc2nnc3n(C)c(=O)c4sccc4n23)cc1C	–	–	·	–	·
CCOC(=O)N/N=C/c1c(C)c(C(=O)c2ccc(F)cc2)n2ccccc12	–	–	–	–	–
CCC(C)NCCOc1ccc(C)cc1[N+](=O)[O-] (centres undefined)	–	–	–	–	–
Cc1ccc(CNC(=O)CCc2nnc(Cc3ccc(-c4ccccc4)cc3)o2)o1	25µM	–	–	–	–
N/C(=N\c1nc2ccccc2o1)NC(=O)/C=C/c1ccccc1	–	–	5.01µM	–	–
CCOc1ccc(NC(=O)CCc2c(C)nc3nc(C)nn3c2C)cc1	–	–	·	–	·
Cc1ccc(N(CC(=O)N/N=C/c2cccs2)S(C)(=O)=O)cc1	–	–	–	–	–
CC(=O)c1ccc(S(=O)(=O)N2CCCC2)cc1	44.7µM	–	–	–	–
O=C1CC(c2ccco2)Sc2nc3ccccc3n21 (centres undefined)	50.1µM	–	–	–	–
FC(F)(F)c1ccc(/C=N/N2CCN(Cc3ccccc3)CC2)cc1	–	?	–	–	20µM
O=C(Cc1cscn1)N1CCOc2ccc(CN3CCN(c4ccccn4)CC3)cc2C1	·	·	·	–	·
NC(=O)c1ccc(N=Cc2ccc([N+](=O)[O-])s2)cc1	14µM	–	–	?	–
SMILES	Sm TGR block	AmpC detergent	AmpC inh no detg	FMDV antiviral	AMA1-RON2 inh
COCCN1CCn2c(nc3cc(NC(=O)NC4CCCCC4)ccc32)C1	8.9µM	–	–	–	–
COc1cccc(OC)c1C(=O)NC(=S)NNC(=O)[C@H]1C[C@@H]1c1ccccc1	–	–	–	–	–
Cc1cccc(NC(=O)C2CCN(S(=O)(=O)c3ccc(Cl)cc3)CC2)n1	–	–	–	?	?
COc1cccc(CNC(=O)Cc2c(C(=O)O)c(C)cn2C)c1	–	–	·	–	·
Cc1c(NC(=S)NC(=O)c2sc3ccccc3c2Cl)cccc1C(=O)O	3.2µM	–	–	–	–
O=C(c1ccccc1)c1ccc2nc(-c3ccco3)c(-c3ccco3)nc2c1	·	–	25µM	–	?
O=C(CC(Nc1ccc(Cl)cc1)C(=O)O)c1ccccc1 (centres undefined)	0.71µM	–	–	–	–
O=C(NCc1ccco1)c1cccc(S(=O)(=O)N2CCCC2)c1	50µM	–	–	–	–
CC(=O)Nc1ccc(S(=O)(=O)N2CCN(S(=O)(=O)N3CCCCC3)CC2)cc1	–	–	–	–	–
Cc1c(-c2ccc(Cl)cc2)[n+](=O)c2c(n1[O-])CCCC2	–	–	–	–	–
CC(C)c1ccc(NC(=O)C2Cc3c(-c4ccco4)ccnc3O2)cc1 (centres undefined)	·	·	·	–	–
CC(=O)[C@H]1[C@@H]2C(=O)N(c3cccc(Cl)c3)C(=O)[C@@H]2[C@H]2c3ccccc3C=CN21	16µM	–	–	–	–
N=C1/C(=C/c2ccc(-c3cccc(C(=O)O)c3)o2)C(=O)N=C2SC=C(c3ccccc3)N12	–	50µM	–	–	?
Cc1nc(SCc2ccc(O)c([N+](=O)[O-])c2)n[nH]1	–	–	–	–	–
COC(=O)c1c(OCc2cccnc2)cc(=O)n2c1CCN(C(=O)c1ccc(OC)c(F)c1)CC2	·	·	·	–	·
Cc1c(Cl)cccc1NC(CC(=O)c1ccccc1)C(=O)OCC(=O)c1cccs1 (centres undefined)	8.9µM	–	–	–	–
COc1ccc(C2=NN(C(=O)c3ccco3)C(c3cc4ccccc4nc3Cl)C2)cc1 (centres undefined)	45µM	–	–	–	–
CN1C(=O)NC(=O)/C(=C\c2ccc([N+](=O)[O-])o2)C1=O	7.9µM	–	–	–	?
Cc1ccc(/C=C/S(=O)(=O)NCC(=O)OCC(=O)Nc2c(F)cccc2F)cc1	28µM	–	–	–	–
CCN(CC)c1ccc(S(=O)(=O)N2CCCCC2)cc1NC(=O)C1CCC1	50.1µM	–	–	–	–
Cc1cc(Cl)ccc1NS(=O)(=O)c1c(C(=O)N2CCCCCC2)c(C)n(C)c1C	–	–	·	–	·
CCOC(=O)c1c(-c2ccc(C)cc2)csc1NC(=O)c1cc2ccccc2oc1=O	14µM	–	–	–	–
O=C(/C=C/c1ccco1)NC(=S)Nc1ccccc1N1CCCC1	·	–	–	–	–
C=CC[C@@H](CC(=O)N(CCO)Cc1ccccc1)C(=O)NC[C@@H](OC(=O)[C@@H](CC=C)Cc1ccc(F)cc1)c1ccccc1	·	·	–	?	–
O=C1NC(=O)N(c2ccc(Cl)cc2)C(=O)/C1=C/c1ccc2c(c1)CCN2Cc1ccccc1Cl	·	·	·	–	–
SMILES	Sm TGR block	AmpC detergent	AmpC inh no detg	FMDV antiviral	AMA1-RON2 inh
CCc1ccc(NC(=O)CC2C(=O)N(c3cccc(C)c3)C(=O)N2Cc2ccco2)cc1 (centres undefined)	44.7µM	–	·	–	·
COc1ccc(OC)c(-n2c(=O)[nH]c3cc(C(=O)NCCc4ccc(OC)c(OC)c4)ccc3c2=O)c1	–	–	·	–	·
Cc1cc(C(=O)COc2ccccc2C(N)=O)c(C)n1CC1CCCO1 (centres undefined)	–	–	–	28µM	–
CN(C)c1ccc(CC(=O)N2CCCCC2c2cc(C(=O)Nc3ccccc3Cl)no2)cc1 (centres undefined)	·	·	·	35.5µM	?
CC(=O)NC(c1ccco1)c1cc(Cl)c2ccc(N(C)C)nc2c1O (centres undefined)	4µM	–	–	·	·
O=C1CN(C(=O)CNCc2cccc(Cl)c2)c2ccccc2N1	45µM	–	–	–	–
Cc1ccc(N2C(=O)[C@@H]3[C@H](C2=O)C2c4ccccc4C=NN2[C@@H]3C(=O)c2ccc(Cl)cc2)cc1 (some centres undefined)	–	–	?	–	–
N=C1/C(=C\c2ccc(-c3cc(Cl)cc(Cl)c3)o2)C(=O)N=C2SC=C(c3ccccc3)N12	–	–	–	–	–
